High-throughput results (PubChem BioAssay)
Only some compounds are listed: those with a hit (about 2.8% of all), similar ones and a draw of the others.
POLB inh: qHTS Assay for Inhibitors of DNA Polymerase Beta. Pol beta primer extension/strand displacement, fluorescence kinetic. Potency, µM (top dose mostly 114 µM), inactives show at the top dose activity change, negative = inhibition, actives largely listed as inhibitors. 340,000 compounds, 1.3% hits; further: potency means the concentration at half of the fitted maximal effect; on the % scale 0 is the no-effect control and ±100 the full control effect
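Kinetic readout of DNA synthesis with strand displacement by Pol beta. Compound and 10 nM enzyme sit 15 min at room temperature; 50 nM substrate starts the reaction, read immediately and at 10 min.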
PI5P4K alpha inh: qHTS for Inhibitors of phosphatidylinositol 5-phosphate 4-kinase (PI5P4K). PI5P4Kalpha enzyme, ADP-Glo luminescence, 60 min; active compounds read low. max response, %. 330,000 compounds, 1.2% hits; active means max response of -50% or lower; inconclusive means between -30% and -50%; inactive means -30% or higher; further: value at the top dose of about 77 µM; on the % scale 0 is the no-effect control and ±100 the full control effect
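Human PI5P4Kalpha with substrate in 0.038 M HEPES pH 7.4, 0.28 mM EGTA, 0.1% CHAPS, 5% DMSO; reaction started with 5 microM ATP (final), 60 min at room temperature. ADP formed read by ADP-Glo luminescence.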
Pol eta inh: qHTS for Inhibitors of Polymerase Eta. Potency, µM (top dose mostly 114 µM), for inactives: top-dose activity change, negative = inhibition, hits mostly inhibitors. AID 588591, 2011. recombinant Pol eta, fluorescent DNA replication assay. DNA polymerase eta (Homo sapiens), Q9Y253. 390,000 compounds, 1.2% hits; further: potency means the concentration at half of the fitted maximal effect; on the % scale 0 is the no-effect control and ±100 the full control effect
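Pol eta at 10 nM preincubated with compounds 15 min at room temperature; reaction started with fluorescent substrate (50 nM final) and read kinetically at 0 and 10 min.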
PI4K2A block: qHTS for small molecular inhibitors of PI4K2A; Phosphatidylinositol 4-kinase type 2-alpha (Homo sapiens), Q9BTU6; purified PI4K2A, ADP-Glo luminescence, 1 h; active compounds read low; activity change, negative = inhibition, % at 76.9 µM; 420,000 compounds, 0.13% hits; in the data active means activity change below about -50%; inconclusive means mostly about -30% to -49%;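 further: -100% = wells without enzyme as full effect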
Target sequence (Q9BTU6 whole entry, looked up): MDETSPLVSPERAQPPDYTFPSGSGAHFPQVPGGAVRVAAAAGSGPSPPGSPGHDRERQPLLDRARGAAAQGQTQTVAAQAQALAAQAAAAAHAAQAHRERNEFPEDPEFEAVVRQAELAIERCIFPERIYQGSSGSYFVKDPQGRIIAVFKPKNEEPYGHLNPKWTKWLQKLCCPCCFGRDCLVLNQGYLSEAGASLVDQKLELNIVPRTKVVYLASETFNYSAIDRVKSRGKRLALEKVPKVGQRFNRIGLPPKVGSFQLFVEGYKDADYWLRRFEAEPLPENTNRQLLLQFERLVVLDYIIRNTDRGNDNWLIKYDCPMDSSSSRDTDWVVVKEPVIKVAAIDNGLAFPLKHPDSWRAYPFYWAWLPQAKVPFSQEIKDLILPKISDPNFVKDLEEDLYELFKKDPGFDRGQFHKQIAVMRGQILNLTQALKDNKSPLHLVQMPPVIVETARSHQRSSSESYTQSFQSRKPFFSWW
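Compounds are screened against recombinant PI4K2A using PI as substrate and ATP, the latter dispensed at 300 microM. Reactions run one hour at ambient temperature before ADP-Glo detection; full inhibition defined by wells lacking enzyme.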
Pol kappa inh: qHTS for Inhibitors of Polymerase Kappa; purified Pol kappa, fluorescent DNA synthesis assay, 10 min; 400,000 compounds, 0.53% hits; AID 588579, 2011; Potency, µM (top dose mostly 107 µM), for the others: at the highest dose activity, negative = inhibition, actives largely listed as inhibitors; DNA polymerase kappa (Homo sapiens), Q9UBT6; further: potency means the concentration at half of the fitted maximal effect; on the % scale 0 is the no-effect control and ±100 the full control effect
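10 nM Pol kappa was preincubated with compounds for 15 min at room temperature. Reaction started with 50 nM (final) substrate. Fluorescence read kinetically at 0 and 10 min.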
POLI inh: qHTS for Inhibitors of Polymerase Iota; DNA polymerase iota (Homo sapiens), Q9UNA4; Pol iota fluorescent replication assay, 10 min; AID 588590, 2011; Potency, µM (series often up to 115 µM), inactives show top-dose activity, negative = inhibition, usual class: inhibitors; 390,000 compounds, 1% hits; further: potency means the concentration at half of the fitted maximal effect
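Pol iota at 10 nM preincubated 15 min with compounds at room temperature; reaction started with fluorescent substrate, 50 nM final. Fluorescence read kinetically at 0 and 10 min; buffer-only wells as negative control.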
* marks the source's active call; other numbers are inactive results; ! = not active in a repeat; [ ] = another dose, or the depositor's remark. Unless noted, the call rests on the fitted dose curve; in most records, active means well fitted inhibition curve with a large enough effect; inconclusive means small, poorly fitted or top-dose-only effect, or another doubt; inactive means no such curve, though single readings can be large or run the other way.

Results for CCCCCCCCCCCCCCCC[n+]1ccc(C)c2ccccc21 ?
Pol kappa inh: -20%; POLI inh: -2%

What do the screens show for `Cc1ccc(S(=O)(=O)NC(=O)C2(C)CCN2C(=O)Cc2ccc(C(C)(C)C)cc2)cc1` (stereo not drawn)?
PI5P4K alpha inh: 2; PI4K2A block: 5

How did CN(Cc1ccccc1)Cc1c(O)ccc2c(=O)c(-c3ccccc3)c(C(F)(F)F)oc12 do in these assays?
POLB inh: 26%; Pol eta inh: -12%; PI4K2A block: 5; Pol kappa inh: inconclusive; POLI inh: inconclusive

Results for COc1cc(C2Nc3cccc4cccc(c34)N2)cc(OC)c1O ?
POLB inh: 45µM*; Pol eta inh: inconclusive; PI4K2A block: -27; Pol kappa inh: -6%; POLI inh: inconclusive

How did O=C(O)c1ccccc1Nc1ccccc1C(=O)O do in these assays?
POLB inh: 8%; Pol eta inh: -17%; PI4K2A block: -8; Pol kappa inh: -1%; POLI inh: 1%[58.9 µM]

How did COC(=O)C1=C(C)N(CCCC(=O)O)C(=O)NC1c1ccc(Br)cc1 (stereo not drawn) do in these assays?
POLB inh: -8%; PI5P4K alpha inh: -99*; Pol eta inh: -8%; PI4K2A block: -6; Pol kappa inh: 0%; POLI inh: inconclusive

What do the screens show for `Cc1ccc(C(=O)NCc2ccco2)cc1Br`?
POLB inh: 4%; Pol eta inh: -3%; PI4K2A block: -7; Pol kappa inh: -2%; POLI inh: -17%

Results for Cc1ccc(C)c(CN2C(=O)c3ccccc3S(=O)(=O)c3ccc(C(=O)N4CCc5ccccc54)cc32)c1 ?
POLB inh: inconclusive; PI4K2A block: 0; Pol kappa inh: -12%; POLI inh: -11%

What do the screens show for `COc1cc(N(C)C)ccc1/C=C/c1ccnc2ccccc12`?
Pol kappa inh: -26%; POLI inh: -17%

What do the screens show for `Cc1ccc(CNC(=O)Cn2c(=O)n(Cc3ccccc3)c(=O)c3c2c2cc(C)ccc2n3C)cc1`?
POLB inh: 13%; Pol eta inh: -18%; PI4K2A block: 0; Pol kappa inh: 10%; POLI inh: 49%

What do the screens show for `CCOc1ccccc1NS(=O)(=O)c1cc2[nH]c(=O)c(=O)[nH]c2cc1C`?
POLB inh: 32%; Pol eta inh: -11%; PI4K2A block: -10; Pol kappa inh: -8%; POLI inh: -9%

What do the screens show for `CC(=O)c1cccc(NC(=O)Cn2c(=O)oc3cc(S(=O)(=O)N4CCCC4)ccc32)c1`?
POLB inh: 32µM*!; PI5P4K alpha inh: 1; Pol eta inh: 0%; PI4K2A block: 0; Pol kappa inh: -20%; POLI inh: inconclusive

How did C=CCNC(=O)CSc1nc2sccc2c(=O)n1-c1ccccc1 do in these assays?
POLB inh: inconclusive; PI5P4K alpha inh: -60*; Pol eta inh: inconclusive; PI4K2A block: -7; Pol kappa inh: inconclusive; POLI inh: inconclusive

Results for O=C1NC(=S)SC1=Cc1cc(Br)ccc1O ?
PI5P4K alpha inh: -77*; Pol eta inh: 50µM*; PI4K2A block: -4; Pol kappa inh: -15%; POLI inh: inconclusive

Results for COc1ccccc1NS(=O)(=O)c1ccc(N/N=C/c2ccccc2OCC(=O)O)c([N+](=O)[O-])c1 ?
POLB inh: -9%; PI5P4K alpha inh: -2; Pol eta inh: inconclusive; PI4K2A block: -5; Pol kappa inh: -20%; POLI inh: inconclusive

Results for COc1ccc(-c2noc(-c3ccc(NC(C)c4ccccc4)c([N+](=O)[O-])c3)n2)cc1OC (stereo not drawn) ?
POLB inh: 32µM*; Pol eta inh: -18%; PI4K2A block: -3; Pol kappa inh: -10%; POLI inh: 55%

Results for O=C1CC(c2ccccc2)=NN1c1nc(-c2ccccc2)cs1 ?
POLB inh: 32µM*; PI5P4K alpha inh: inconclusive; Pol eta inh: -20%; PI4K2A block: -10; Pol kappa inh: 40µM*; POLI inh: 20µM*

Results for Cn1c(=O)c2c(nc(SCC(=O)NCc3ccc4c(c3)OCO4)n2Cc2ccc(Cl)cc2)n(C)c1=O ?
POLB inh: -17%; Pol eta inh: 89µM*; PI4K2A block: -12; Pol kappa inh: -44%; POLI inh: inconclusive

Results for COc1cc2cncc(Cc3ccccc3)c2cc1O ?
PI5P4K alpha inh: -7; Pol eta inh: -17%; PI4K2A block: -4; Pol kappa inh: -3%; POLI inh: 40%

How did O=C(COC(=O)CCCc1nc2ccccc2s1)Nc1ncc(Cl)cc1Cl do in these assays?
POLB inh: 40µM*; PI5P4K alpha inh: -29; Pol eta inh: inconclusive; PI4K2A block: 0; Pol kappa inh: 0%; POLI inh: 96%

Results for O=C(OC1Cc2c(O)cc(O)cc2OC1c1cc(O)c(O)c(O)c1-c1c(C2Oc3cc(O)cc(O)c3CC2OC(=O)c2cc(O)c(O)c(O)c2)cc(O)c(O)c1O)c1cc(O)c(O)c(O)c1 (stereo not drawn) ?
Pol kappa inh: 0.5µM*

What do the screens show for `Nc1ccc2cc3ccccc3cc2c1`?
PI5P4K alpha inh: 9; Pol eta inh: -8%; PI4K2A block: -5; Pol kappa inh: 10%; POLI inh: 50%

What do the screens show for `Cc1ccc(S(=O)(=O)Nc2ccc(O)c(Sc3ncn[nH]3)c2)cc1`?
POLB inh: -2%; PI5P4K alpha inh: 4; Pol eta inh: -18%; PI4K2A block: 2; Pol kappa inh: -1%; POLI inh: 18%

What do the screens show for `COc1cc(/C=C2/C(=N)N3C=CSC3=NC2=O)ccc1OCCCOc1ccccc1C`?
POLB inh: -3%; Pol eta inh: -15%; PI4K2A block: 4; Pol kappa inh: -18%; POLI inh: 23%

Results for Cc1ccc(NC(=O)Cn2nnc(C(=O)NCCc3ccccc3)c2N)cc1 ?
POLB inh: 16µM*; Pol eta inh: -30%; PI4K2A block: -6; Pol kappa inh: inconclusive; POLI inh: inconclusive

What do the screens show for `COc1ccc(OC)c(NC(=O)COC(=O)c2c3c(nc4ccccc24)CCCC3)c1`?
POLB inh: -1%; Pol eta inh: -10%; PI4K2A block: -4; Pol kappa inh: -3%; POLI inh: 37%

What do the screens show for `C/C(C=NNC(=O)CSc1nc2ccccc2n1Cc1ccccc1Cl)=C\c1ccccc1`?
PI4K2A block: -6
